Data reported in ChEMBL document CHEMBL1961873, “Compounds: GSK PKIS; Assays: Nanosyn kinase panel” (2012).

Key:
[1] = biological target: T1, Serine/threonine-protein kinase D2 (Homo sapiens) (UniProt Q9BZL6); conditions: at 1 µM;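 note: mean value of PRKD2 inhibition, from the GSK PKIS screening panel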
T1 sequence (whole entry): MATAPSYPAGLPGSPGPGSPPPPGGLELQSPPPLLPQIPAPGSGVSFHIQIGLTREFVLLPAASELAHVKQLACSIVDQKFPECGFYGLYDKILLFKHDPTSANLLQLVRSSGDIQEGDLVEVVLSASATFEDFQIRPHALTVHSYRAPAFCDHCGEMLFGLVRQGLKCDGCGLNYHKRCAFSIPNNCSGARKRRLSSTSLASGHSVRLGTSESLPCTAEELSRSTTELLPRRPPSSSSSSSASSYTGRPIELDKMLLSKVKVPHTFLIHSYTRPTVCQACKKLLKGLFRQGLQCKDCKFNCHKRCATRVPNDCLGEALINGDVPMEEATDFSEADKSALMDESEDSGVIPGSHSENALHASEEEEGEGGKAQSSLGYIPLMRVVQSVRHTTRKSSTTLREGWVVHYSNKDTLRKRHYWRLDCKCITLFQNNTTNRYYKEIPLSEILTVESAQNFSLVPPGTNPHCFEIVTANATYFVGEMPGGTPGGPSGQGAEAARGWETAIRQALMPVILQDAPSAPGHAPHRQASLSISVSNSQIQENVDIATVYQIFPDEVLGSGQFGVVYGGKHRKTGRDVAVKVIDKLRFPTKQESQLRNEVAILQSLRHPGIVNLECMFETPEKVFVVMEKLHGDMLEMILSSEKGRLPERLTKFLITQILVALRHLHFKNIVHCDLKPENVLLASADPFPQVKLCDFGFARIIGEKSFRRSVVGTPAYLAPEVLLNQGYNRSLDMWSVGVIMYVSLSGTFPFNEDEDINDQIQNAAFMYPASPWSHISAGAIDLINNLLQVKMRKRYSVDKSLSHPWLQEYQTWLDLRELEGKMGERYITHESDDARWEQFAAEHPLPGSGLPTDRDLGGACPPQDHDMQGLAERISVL

[2] = biological target: T2, Serine/threonine-protein kinase D3 (Homo sapiens) (UniProt O94806); conditions: at 0.1 µM
T2 sequence (whole entry): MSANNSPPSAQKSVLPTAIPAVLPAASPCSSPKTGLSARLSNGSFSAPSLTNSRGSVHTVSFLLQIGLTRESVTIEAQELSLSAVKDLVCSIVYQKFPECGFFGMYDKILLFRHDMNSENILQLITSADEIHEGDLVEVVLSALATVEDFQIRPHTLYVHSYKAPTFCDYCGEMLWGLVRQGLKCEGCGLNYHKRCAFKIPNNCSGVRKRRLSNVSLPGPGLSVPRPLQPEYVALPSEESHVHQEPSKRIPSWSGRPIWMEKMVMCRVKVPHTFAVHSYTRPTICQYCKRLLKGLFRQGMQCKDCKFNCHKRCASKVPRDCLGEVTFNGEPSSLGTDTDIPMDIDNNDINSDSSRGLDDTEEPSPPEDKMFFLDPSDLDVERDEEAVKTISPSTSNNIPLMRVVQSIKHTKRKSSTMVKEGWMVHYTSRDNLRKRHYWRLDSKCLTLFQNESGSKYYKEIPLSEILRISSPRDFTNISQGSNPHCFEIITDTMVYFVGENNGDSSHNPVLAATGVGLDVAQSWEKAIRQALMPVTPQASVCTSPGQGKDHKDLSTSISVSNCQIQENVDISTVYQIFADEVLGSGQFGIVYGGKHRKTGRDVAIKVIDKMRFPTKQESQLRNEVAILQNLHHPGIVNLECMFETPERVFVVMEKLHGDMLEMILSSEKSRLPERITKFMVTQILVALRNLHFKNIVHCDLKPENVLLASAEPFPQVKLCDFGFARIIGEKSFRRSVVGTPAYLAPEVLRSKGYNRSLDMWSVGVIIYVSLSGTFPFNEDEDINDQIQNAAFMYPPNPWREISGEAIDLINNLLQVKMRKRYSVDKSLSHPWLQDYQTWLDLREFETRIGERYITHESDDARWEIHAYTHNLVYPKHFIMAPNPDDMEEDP

[3] = biological target: T2, Serine/threonine-protein kinase D3 (Homo sapiens); conditions: at 1 µM
[4] = biological target: T3, cGMP-dependent protein kinase 1 (Homo sapiens) (UniProt Q13976); conditions: at 0.1 µM
T3 sequence (whole entry): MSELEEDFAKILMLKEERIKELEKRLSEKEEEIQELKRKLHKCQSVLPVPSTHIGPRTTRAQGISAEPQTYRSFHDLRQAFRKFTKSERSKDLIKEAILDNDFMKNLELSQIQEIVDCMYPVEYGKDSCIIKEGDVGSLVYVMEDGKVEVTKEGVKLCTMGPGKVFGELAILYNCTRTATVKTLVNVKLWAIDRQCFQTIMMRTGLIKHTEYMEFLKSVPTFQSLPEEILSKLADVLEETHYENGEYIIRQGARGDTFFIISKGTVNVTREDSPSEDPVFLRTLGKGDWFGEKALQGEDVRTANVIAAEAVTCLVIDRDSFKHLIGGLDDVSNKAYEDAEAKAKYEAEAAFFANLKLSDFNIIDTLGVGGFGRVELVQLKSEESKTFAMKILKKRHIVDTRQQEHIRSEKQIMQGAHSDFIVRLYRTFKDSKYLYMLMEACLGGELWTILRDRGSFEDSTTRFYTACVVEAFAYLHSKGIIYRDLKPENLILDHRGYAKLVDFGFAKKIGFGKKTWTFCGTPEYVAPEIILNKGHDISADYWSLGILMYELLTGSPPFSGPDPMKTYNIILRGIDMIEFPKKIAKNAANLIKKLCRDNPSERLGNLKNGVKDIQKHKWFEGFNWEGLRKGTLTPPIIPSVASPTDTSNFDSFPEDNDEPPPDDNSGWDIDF

[5] = biological target: T3, cGMP-dependent protein kinase 1 (Homo sapiens); conditions: at 1 µM
[6] = biological target: T4, cGMP-dependent protein kinase 2 (Homo sapiens) (UniProt Q13237); conditions: at 0.1 µM
T4 sequence (whole entry): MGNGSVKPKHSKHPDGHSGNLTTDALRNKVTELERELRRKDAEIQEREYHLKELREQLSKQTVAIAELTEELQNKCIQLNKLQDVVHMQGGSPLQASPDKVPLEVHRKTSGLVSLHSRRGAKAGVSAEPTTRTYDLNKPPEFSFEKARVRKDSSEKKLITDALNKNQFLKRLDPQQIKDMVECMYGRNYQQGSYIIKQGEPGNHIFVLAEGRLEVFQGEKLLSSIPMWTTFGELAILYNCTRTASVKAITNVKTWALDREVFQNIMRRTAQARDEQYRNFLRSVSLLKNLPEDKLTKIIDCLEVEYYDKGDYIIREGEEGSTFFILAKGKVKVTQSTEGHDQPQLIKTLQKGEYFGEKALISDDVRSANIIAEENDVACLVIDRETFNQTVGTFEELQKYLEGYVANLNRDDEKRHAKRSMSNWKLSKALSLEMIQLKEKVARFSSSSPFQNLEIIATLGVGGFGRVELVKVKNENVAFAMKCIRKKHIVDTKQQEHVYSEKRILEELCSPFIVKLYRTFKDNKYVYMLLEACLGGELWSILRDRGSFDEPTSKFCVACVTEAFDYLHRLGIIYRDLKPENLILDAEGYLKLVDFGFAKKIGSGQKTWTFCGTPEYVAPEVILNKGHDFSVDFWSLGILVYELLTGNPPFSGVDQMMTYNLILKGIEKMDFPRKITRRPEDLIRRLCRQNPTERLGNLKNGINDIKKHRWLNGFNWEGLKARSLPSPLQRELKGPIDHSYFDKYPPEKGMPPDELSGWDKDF

[7] = biological target: T4, cGMP-dependent protein kinase 2 (Homo sapiens); conditions: at 1 µM
[8] = biological target: T5, cAMP-dependent protein kinase catalytic subunit PRKX (Homo sapiens) (UniProt P51817); conditions: at 0.1 µM
T5 sequence (whole entry): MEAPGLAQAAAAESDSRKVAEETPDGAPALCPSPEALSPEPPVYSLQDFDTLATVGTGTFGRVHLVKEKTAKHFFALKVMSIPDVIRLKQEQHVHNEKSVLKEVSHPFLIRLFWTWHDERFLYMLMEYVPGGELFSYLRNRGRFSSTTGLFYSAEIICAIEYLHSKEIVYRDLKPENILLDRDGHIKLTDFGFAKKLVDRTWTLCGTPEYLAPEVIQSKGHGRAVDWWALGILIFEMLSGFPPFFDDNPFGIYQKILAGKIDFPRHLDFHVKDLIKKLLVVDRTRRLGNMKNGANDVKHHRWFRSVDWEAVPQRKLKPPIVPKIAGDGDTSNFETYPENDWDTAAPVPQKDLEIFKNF

[9] = biological target: T5, cAMP-dependent protein kinase catalytic subunit PRKX (Homo sapiens); conditions: at 1 µM
[10] = biological target: Rho-associated protein kinase 1 (Homo sapiens) (UniProt Q13464); conditions: at 0.1 µM;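 note: values are mean percent inhibition of ROCK1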
Chain of Rho-associated protein kinase 1 (Homo sapiens) (Q13464 2-1354 limits assumed): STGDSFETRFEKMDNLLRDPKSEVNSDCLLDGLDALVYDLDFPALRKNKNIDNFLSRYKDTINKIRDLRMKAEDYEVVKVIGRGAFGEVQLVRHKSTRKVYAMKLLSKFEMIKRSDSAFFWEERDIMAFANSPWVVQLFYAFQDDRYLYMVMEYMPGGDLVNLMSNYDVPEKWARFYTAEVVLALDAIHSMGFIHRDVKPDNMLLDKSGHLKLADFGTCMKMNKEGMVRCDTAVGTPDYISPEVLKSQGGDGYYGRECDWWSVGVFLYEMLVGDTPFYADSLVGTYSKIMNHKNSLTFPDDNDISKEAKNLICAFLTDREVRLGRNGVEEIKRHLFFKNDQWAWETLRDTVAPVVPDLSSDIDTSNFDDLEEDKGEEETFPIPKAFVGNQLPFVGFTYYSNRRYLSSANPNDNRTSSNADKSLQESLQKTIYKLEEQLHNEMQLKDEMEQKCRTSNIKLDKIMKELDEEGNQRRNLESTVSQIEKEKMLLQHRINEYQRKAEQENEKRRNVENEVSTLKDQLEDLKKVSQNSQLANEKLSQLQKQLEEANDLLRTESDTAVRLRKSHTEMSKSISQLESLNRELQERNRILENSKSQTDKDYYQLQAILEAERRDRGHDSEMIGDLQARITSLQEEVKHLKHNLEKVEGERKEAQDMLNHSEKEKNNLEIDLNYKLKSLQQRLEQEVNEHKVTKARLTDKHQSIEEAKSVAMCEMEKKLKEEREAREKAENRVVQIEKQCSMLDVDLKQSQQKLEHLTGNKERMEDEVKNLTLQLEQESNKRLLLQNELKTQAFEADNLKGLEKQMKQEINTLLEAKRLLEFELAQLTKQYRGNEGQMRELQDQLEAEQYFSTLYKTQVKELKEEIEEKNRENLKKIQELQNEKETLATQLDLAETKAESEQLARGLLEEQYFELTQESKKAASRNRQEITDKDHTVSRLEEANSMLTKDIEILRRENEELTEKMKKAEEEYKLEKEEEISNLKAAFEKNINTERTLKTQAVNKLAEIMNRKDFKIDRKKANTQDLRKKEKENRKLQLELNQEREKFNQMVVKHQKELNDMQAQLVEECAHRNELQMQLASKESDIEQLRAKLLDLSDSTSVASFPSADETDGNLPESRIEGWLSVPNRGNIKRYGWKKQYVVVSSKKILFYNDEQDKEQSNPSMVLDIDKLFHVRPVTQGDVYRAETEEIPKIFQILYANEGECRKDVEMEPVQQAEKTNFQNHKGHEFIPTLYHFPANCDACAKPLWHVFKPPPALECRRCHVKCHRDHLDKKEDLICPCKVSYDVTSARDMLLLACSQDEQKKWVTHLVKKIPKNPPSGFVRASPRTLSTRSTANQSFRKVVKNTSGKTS

| Structure (SMILES) | inhibition [1] [%] | inhibition [2] [%] | inhibition [3] [%] | inhibition [4] [%] | inhibition [5] [%] | inhibition [6] [%] | inhibition [7] [%] | inhibition [8] [%] | inhibition [9] [%] | inhibition [10] [%] |
| --- | --- | --- | --- | --- | --- | --- | --- | --- | --- | --- |
| O=C(Nc1n[nH]c2nc(-c3ccco3)ccc12)C1CC1 | 1.79 | 0.02 | 1.55 | 2.2 | 4.23 | 0.68 | 3.61 | 2.71 | 3.87 | 1.29 |
| O=C(NCC1CC1)c1ccc(-c2cccc(C(=O)NC3CC3)c2)cc1 | 2.14 | 2.87 | 1.81 | 3.32 | 1.97 | 1.23 | 0.42 | 0.49 | -0.06 | 1.17 |
| COC(=O)Nc1nc2ccc(Sc3ccc(NC(=O)Nc4cc(C(F)(F)F)ccc4F)cc3)cc2[nH]1 | 0.52 | 1.06 | 0.51 | 0.91 | 1.52 | -0.08 | 0.57 | 0.23 | -1.11 | -0.63 |
| CN(C)CCOc1ccc(-c2cc(-c3ccc4c(c3)CCC4=NO)c(-c3ccncc3)o2)cc1 | 1.9 | -0.84 | 0.31 | -1.48 | 3.68 | -0.1 | 11.2 | -0.21 | -1.72 | -1.57 |
| Fc1ccc(-c2ncn(CCCN3CCOCC3)c2-c2ccncc2)cc1 | 3.09 | 1.63 | 2.8 | 0.4 | 0.29 | 0.94 | 0.26 | -0.21 | -1.38 | 1.06 |
| COc1cc(Nc2ncc3c(C)nc(-c4cccc(C(F)(F)F)c4)n3n2)cc(OC)c1OC | 4.32 | 2.48 | 2.79 | 0.96 | 5.81 | 4.61 | 6.16 | 3 | 7.31 | -0.86 |
| Nc1nccc(-c2c(-c3ccc(F)cc3)ncn2C2CCC(O)CC2)n1 (stereo not given) | 23.3 | -0.31 | 19.4 | -1.29 | 0.27 | -0.66 | -0.24 | -0.76 | -0.96 | 0.4 |
| O=C1NC(=O)C(c2cccc(Cl)c2)=C1Nc1ccc(Cl)c(C(=O)O)c1 | 3.62 | 2.22 | 2.81 | 1.11 | 2 | -0.19 | 1.58 | 2.51 | 2.74 | -0.01 |
| CN(c1ccc(NC(=O)Nc2c(Cl)cccc2Cl)cc1)c1ccnc(Nc2cccc(CS(C)(=O)=O)c2)n1 | 2 | 1.3 | 0.38 | 3.11 | 3.77 | 1.9 | 3.22 | 1.96 | 3.64 | 0.85 |
| COc1ccc2cc(-c3c(-c4ccncc4)nc(-c4ccc(S(C)(=O)=O)cc4C)n3C)ccc2c1 | 4.27 | 3.99 | 4.2 | 5.14 | 8.86 | 5.61 | 6.44 | 5.93 | 12.1 | 8.02 |
| Fc1ccc(-c2ncn(C3CCNCC3)c2-c2ccnc(Oc3ccc(Oc4ccccc4)cc3)n2)cc1 | 5.64 | 5.21 | 7.01 | 4.81 | 7.25 | 3.21 | 4.62 | 2.43 | 3.21 | 2.39 |
| Cc1ccc(C(=O)NC2CCC2)cc1-c1ccc(C(=O)NCC2CC2)cc1 | 2.79 | 2.86 | 2.6 | 3.87 | 3.84 | 1.07 | 3.54 | 1.55 | -0.61 | 1.21 |
| NC(=O)c1cc(-c2ccncc2)cc(-c2ccccc2)c1N | 5.63 | 5.86 | 6.16 | 3.61 | 8.21 | 2.71 | 5.42 | 1.92 | 2.61 | 1.71 |
| NS(=O)(=O)c1ccc(Nc2cc(-c3ccc(O)c(F)c3)n[nH]2)cc1 | 2.89 | -2.85 | 0.82 | -1.74 | -1 | -1.16 | 0.01 | -0.97 | -1.36 | -0.2 |
| CCc1ccc(Oc2nccc(-c3c(-c4ccc(F)cc4)ncn3C3CCNCC3)n2)cc1 | 13.7 | 4.01 | 9.71 | 4.32 | 10.4 | 5.03 | 8.46 | 3.21 | 3.97 | 1.24 |
| COc1ccc2cc(-c3c(-c4ccncc4)nc(-c4ccc([S+](C)[O-])cc4C)n3C)ccc2c1 (stereo not given) | 0.1 | -0.55 | -0.05 | 0.69 | 0.56 | 0.02 | 0.21 | 0.49 | 1.21 | -0.64 |
| CN1CCN(CCCNc2nc3ccc(Oc4ccc(NC(=O)Nc5cc(C(F)(F)F)ccc5F)cc4)cc3[nH]2)CC1 | -0.73 | -2.59 | -1.97 | 3.15 | 3.23 | 3.62 | 2.7 | 2.54 | 1.08 | 1.94 |
